TDP1 cell noCPT: qHTS for Inhibitors of human tyrosyl-DNA phosphodiesterase 1 (TDP1): qHTS in cells in absence of CPT; DT40 Tdp1-/- hTDP1 cells, no CPT, ATP luminescence, 48 h; Potency, µM (top dose mostly 46.2 µM), most hits filed as inhibitors; actives 15% (n = 420,000); note: nearly all actives have a fitted effect of over 55% in size
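Camptothecin absent (DMSO only). Human TDP1-complemented DT40 knockout cells, 400 cells/well, 37 °C for minimum 48 hr; ATP measured via CellTiter-Glo, 30 min dark incubation, luminescence.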
HT1080NT lethal: kills 2HG-producing HT-1080-NT fibrosarcoma cells. Potency, µM (highest dose often 46.1 µM), actives largely listed as cytotoxic. AID 686970. HT-1080-NT fibrosarcoma viability, CellTiter-Glo ATP luminescence, 48 h. actives 1.6% (n = 360,000);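 note: NT is the 2HG producing partner of a matched IDH1 knockdown line; nearly all actives have a fitted effect of over 55% in size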
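Viability by CellTiter-Glo luminescence after 48 h compound exposure at 37C of HT-1080-NT cells (750/well, RPMI, 5% FBS). % activity scaled between DMSO wells and medium-only wells, then curve-fitted and categorized by curve class.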
DT40 TDP1 CPT: growth inhibition of DT40 Tdp1-/-;hTDP1 cells with camptothecin (screen for TDP1 inhibitors). actives 12% (n = 420,000). AID 686979. Potency, µM (titrated, usually from 46.2 µM), hits mostly inhibitors. chicken DT40 Tdp1-/-;hTDP1 cells + 20 nM CPT, ATP luminescence, 48 h; note: nearly all actives have a fitted effect of over 55% in size
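Cell growth measured by CellTiter-Glo luminescence after a minimum 48 h, 37 C compound exposure with 20 nM CPT in Tdp1-knockout DT40 cells stably expressing hTDP1, seeded 400/well; qHTS titration format.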
HT1080 IDH1KD tx: HT-1080 IDH1 knockdown cell toxicity (counter line) | Potency, µM (titrated, usually from 46.1 µM), most hits filed as cytotoxic | AID 686971 | HT-1080 IDH1 knockdown viability, ATP luminescence, 48 h | actives 2% (n = 360,000)
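Luminescent ATP read-out (CellTiter-Glo, 10 min at room temperature) after 48 h compound exposure at 37 °C gave viability of IDH1-knockdown HT-1080 cells. Activity was normalised to DMSO and cell-free wells, then fitted as concentration-response curves.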
IL-1B inflam inh: inflammasome signaling inhibition, IL-1 beta readout. activity change, % at 57.5 µM. actives 4.7% (n = 360,000). THP-1 LPS/ATP IL-1B secretion, AlphaLISA, 16 h; stronger effect = lower value; in the data active = activity change below about -50%; inconclusive = mostly about -30% to -49%
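THP-1 cells pretreated 1 hr with compounds (up to 57.5 uM final), then stimulated with LPS (250 ng/mL final) plus ATP (1.25 mM final); secreted IL-1B measured by AlphaLISA after 16 hr, decreased signal indicating inhibition.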
Hits are given with their value; i = inactive; ? = inconclusive; nt = no result given; [ ] = another dose, or the depositor's remark. An excerpt weighted towards active compounds, which were near 19% of everything screened. Unless noted, calls come from the whole dose curve; as a rule, active = well fitted curve in the direction sought with a large enough effect; inconclusive = small, poorly fitted or top-dose-only effect, or another doubt; inactive = no such curve, though single readings can be large; an effect the other way counts as inactive or inconclusive.

SMILES	TDP1 cell noCPT	HT1080NT lethal	DT40 TDP1 CPT	HT1080 IDH1KD tx	IL-1B inflam inh
Oc1c(Br)cc(Br)cc1CNc1cccc2cccnc12	?	i	16.4µM	?	i
Cc1cccc(NC(=S)NC(=O)c2cccs2)n1	i	1.3µM	i	5.6µM	i
CC1CCN(c2nc3c(c(=O)[nH]c(=O)n3C)n2CCSc2ncccn2)CC1	?	i	i	i	?
O=S(=O)(Nc1nnc(-c2ccccc2)s1)c1ccc(Cl)cc1	16.4µM	i	?	i	i
CC(OC(=O)Cn1[nH]c(=O)c2ccccc2c1=O)C(=O)Nc1ccc(Cl)cn1 (centres undefined)	i	i	i	i	i
COc1ccc(C)cc1NC(=O)CN1CCCN(S(=O)(=O)c2ccc(Br)cc2)CC1	9.2µM	i	?	i	i
CN(Cc1ccccc1)Cc1nc2c(c(=O)n(C)c(=O)n2C)n1Cc1ccccc1Cl	12µM	i	26µM	i	i
CCc1nn2c(=O)cc(COC(=O)c3ccc(NC(=O)C4CCCCC4)cc3)nc2s1	18µM	nt	?	nt	nt
Cc1noc(C)c1-c1ccc2ncnc(Nc3ccccc3)c2c1	?	nt	i	nt	nt
O=C(Nc1ccc2c(c1)OCCO2)c1ccc(Cl)cc1	20.6µM	i	?	i	i
CCC(C)(C)C(=O)Nc1ccc(OC)cc1[N+](=O)[O-]	i	i[9.24 µM]	i	i	i
CC(=O)C1CCC2C3CCC4CC(=O)CCC4(C)C3C=CC12C (centres undefined)	15µM	i	i	i	i
CC(C)[C@@H]1CC[C@@H](C)C[C@H]1OC(=O)c1ccccc1O	i	nt	i	nt	nt
O=C(Cn1c(-c2ccccc2)c[n+]2ccsc12)c1ccccc1	?	i	21µM	i	i
O=C(Nc1cccc(Cl)c1)N(Cc1nc2ccccc2c(=O)[nH]1)C1CCCC1	?	?	i	?	i
COc1cc(OC)cc(-c2c(C#Cc3ccsc3)c3cc(Br)ccc3n2C)c1	?	i	i	i	i
Cc1nc2c(c(C)nn2-c2ccccc2)c(C)c1CCC(=O)NCCc1ccccc1	20.6µM	nt	20.6µM	nt	nt
CC(C)(C)c1ccc(C(=O)N2CCC3(CC2)CC3C(=O)NCCc2ccccn2)cc1 (centres undefined)	i	nt	i[9.04 µM]	nt	nt
Cc1ccc(-n2nc(C)c(C(=O)NCCCN3CCN(c4ccccc4F)CC3)c2-n2cccc2)cc1	3.7µM	nt	3.3µM	nt	nt
COc1cc2c(cc1OC)CN(C(=O)CN1CCN(S(=O)(=O)c3ccc(C)c(C)c3)CC1)CC2	13µM	i	23µM	i	i
Cn1c(=O)c2c(nc(Cc3ccccc3)n2C)n(C)c1=O	i	i	i	i	i
CCOC(=O)C1=C(CSc2nc3ccccc3s2)NC(=O)NC1c1cc(C)ccc1C (centres undefined)	23µM	?	?	i	?
O=C(NNc1ncnc2sccc12)c1ccc(Cl)cc1	9.2µM	?	13µM	i	i
